These results are taken from paper PMC11006913.

Residue numbers refer to the chain shown, from its start.

Holding throughout (experiment): PBM; 200 nM protein, PBS
Holding throughout (settings): dsDNA, one strand shown

In experiment [1] the target is HOXB4 (Homo sapiens, UniProt P17483 148-234).
Experiment [2] deals with HOXA4 (Homo sapiens, UniProt Q00056 201-287, W262R).
Experiment [3] deals with HOXA2 (Homo sapiens, UniProt O43364 129-215, R185T).
Experiment [4] has as its target HOXA4 (Homo sapiens, UniProt Q00056 201-287, R217L).
Experiment [5] addresses HOXB4 (Homo sapiens, UniProt P17483 148-234, V174I).
Experiment [6] concerns the target HOXA2 (Homo sapiens, UniProt O43364 129-215, R185K).
The target of experiment [7] is HOXA4 (Homo sapiens, UniProt Q00056 201-287).
Chain of HOXA4 (Homo sapiens, UniProt Q00056 201-287) (Q00056 201-287): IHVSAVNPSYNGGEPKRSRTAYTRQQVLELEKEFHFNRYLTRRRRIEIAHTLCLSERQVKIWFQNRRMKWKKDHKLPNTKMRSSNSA
The target of experiment [8] is VAX1 (Homo sapiens, UniProt Q5SQQ9 86-172, T142I).
Chain of VAX1 (Q5SQQ9 86-172 T142I): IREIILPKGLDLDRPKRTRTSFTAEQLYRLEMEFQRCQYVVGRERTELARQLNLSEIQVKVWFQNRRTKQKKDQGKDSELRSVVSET
For experiment [9], the target named is HOXA2 (Homo sapiens, UniProt O43364 129-215, Y150S).
Chain of HOXA2 (Homo sapiens, UniProt O43364 129-215, Y150S) (O43364 129-215 Y150S): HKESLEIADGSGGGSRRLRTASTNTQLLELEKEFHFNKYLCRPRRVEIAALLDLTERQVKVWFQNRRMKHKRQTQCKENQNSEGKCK
In experiment [10] the target is HOXA4 (Homo sapiens, UniProt Q00056 201-287, W262F).
Chain of HOXA4 (Homo sapiens, UniProt Q00056 201-287, W262F) (Q00056 201-287 W262F): as the sequence (Q00056 201-287) above, with W62F counted along it
For experiment [11], the target named is HOXA2 (Homo sapiens, UniProt O43364 129-215).
Chain of HOXA2 (Homo sapiens, UniProt O43364 129-215) (O43364 129-215): as the sequence (O43364 129-215 Y150S) above, with S22Y counted along it
For experiment [12], the target named is HOXA7 (Homo sapiens, UniProt P31268 116-202).
Chain of HOXA7 (Homo sapiens, UniProt P31268 116-202) (P31268 116-202): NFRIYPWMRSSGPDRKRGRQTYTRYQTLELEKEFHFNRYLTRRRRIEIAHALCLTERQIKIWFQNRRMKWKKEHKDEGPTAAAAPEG
In experiment [13] the target is HOXD13 (Homo sapiens, UniProt P35453 263-343, T313R).
Chain of HOXD13 (Homo sapiens, UniProt P35453 263-343, T313R) (P35453 263-343 T313R): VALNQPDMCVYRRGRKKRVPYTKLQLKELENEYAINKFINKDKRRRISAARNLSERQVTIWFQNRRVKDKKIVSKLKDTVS
The target in experiment [14] is HOXD13 (Homo sapiens, UniProt P35453 263-343).
Chain of HOXD13 (Homo sapiens, UniProt P35453 263-343) (P35453 263-343): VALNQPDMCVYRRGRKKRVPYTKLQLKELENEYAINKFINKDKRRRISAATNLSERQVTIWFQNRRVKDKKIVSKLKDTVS
Experiment [15] deals with HOXD13 (Homo sapiens, UniProt P35453 263-343, T313A).
Chain of HOXD13 (Homo sapiens, UniProt P35453 263-343, T313A) (P35453 263-343 T313A): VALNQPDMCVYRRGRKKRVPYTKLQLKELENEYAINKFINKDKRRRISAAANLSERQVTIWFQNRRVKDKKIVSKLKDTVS
For experiment [16], the target named is HOXA7 (Homo sapiens, UniProt P31268 116-202, W177C).
Chain of HOXA7 (Homo sapiens, UniProt P31268 116-202, W177C) (P31268 116-202 W177C): as the sequence (P31268 116-202) above, with W62C counted along it
The target of experiment [17] is HOXC9 (Homo sapiens, UniProt P31274 178-260, K195R).
Chain of HOXC9 (Homo sapiens, UniProt P31274 178-260, K195R) (P31274 178-260 K195R): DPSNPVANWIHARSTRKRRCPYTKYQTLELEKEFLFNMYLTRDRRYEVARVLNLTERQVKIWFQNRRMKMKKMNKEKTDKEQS
The target of experiment [18] is T1, PAX4 (Homo sapiens, UniProt O43316 9-242, R200K).
T1 sequence: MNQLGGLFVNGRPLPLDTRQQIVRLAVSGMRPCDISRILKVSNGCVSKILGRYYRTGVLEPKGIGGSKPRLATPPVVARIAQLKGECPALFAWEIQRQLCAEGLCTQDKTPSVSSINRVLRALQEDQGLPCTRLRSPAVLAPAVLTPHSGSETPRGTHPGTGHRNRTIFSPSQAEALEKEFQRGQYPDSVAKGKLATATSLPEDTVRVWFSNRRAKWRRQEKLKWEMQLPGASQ

The target in experiment [19] is T2, PAX4 (Homo sapiens, UniProt O43316 9-242).
T2 sequence: T1 sequence with K192R

Experiment [20] has as its target HOXC9 (Homo sapiens, UniProt P31274 178-260).
The target in experiment [21] is T3, PAX4 (Homo sapiens, UniProt O43316 9-242, R200Q).
T3 sequence: T1 sequence with K192Q

The target in experiment [22] is HOXC9 (Homo sapiens, UniProt P31274 178-260, R193K).
Chain of HOXC9 (Homo sapiens, UniProt P31274 178-260, R193K) (P31274 178-260 R193K): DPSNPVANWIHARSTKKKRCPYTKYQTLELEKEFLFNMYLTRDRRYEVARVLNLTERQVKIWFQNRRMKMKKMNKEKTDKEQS
For experiment [23], the target named is T4, PAX4 (Homo sapiens, UniProt O43316 9-242, F177V).
T4 sequence: T1 sequence with F169V, K192R

In experiment [24] the target is T5, PAX4 (Homo sapiens, UniProt O43316 9-242, F177Y).
T5 sequence: T1 sequence with F169Y, K192R

Experiment [25] deals with HOXC9 (Homo sapiens, UniProt P31274 178-260, R222W).
Chain of HOXC9 (Homo sapiens, UniProt P31274 178-260, R222W) (P31274 178-260 R222W): as the sequence (P31274 178-260 R193K) above, with K16R, R45W counted along it
For experiment [26], the target named is T6, PAX4 (Homo sapiens, UniProt O43316 9-242, R227W).
T6 sequence: T1 sequence with K192R, R219W

Experiment [27] addresses HOXB6 (Homo sapiens, UniProt P17509 132-218, K202E).
The target of experiment [28] is MSX2 (Homo sapiens, UniProt P35548 130-214, R199I).
Chain of MSX2 (Homo sapiens, UniProt P35548 130-214, R199I) (P35548 130-214 R199I): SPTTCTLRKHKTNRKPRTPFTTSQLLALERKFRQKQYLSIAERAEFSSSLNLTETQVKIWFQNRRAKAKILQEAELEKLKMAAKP
Experiment [29] deals with MSX2 (Homo sapiens, UniProt P35548 130-214).
Chain of MSX2 (Homo sapiens, UniProt P35548 130-214) (P35548 130-214): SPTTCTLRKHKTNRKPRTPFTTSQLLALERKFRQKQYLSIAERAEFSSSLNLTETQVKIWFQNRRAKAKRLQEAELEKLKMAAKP
Experiment [30] has as its target MSX2 (Homo sapiens, UniProt P35548 130-214, F161Y).
Experiment [31] addresses HOXB6 (Homo sapiens, UniProt P17509 132-218).

Chain of HOXB4 (Homo sapiens, UniProt P17483 148-234) (P17483 148-234): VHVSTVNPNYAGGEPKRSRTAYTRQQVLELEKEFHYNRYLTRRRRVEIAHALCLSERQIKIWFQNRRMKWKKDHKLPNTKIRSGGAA
Chain of HOXA2 (Homo sapiens, UniProt O43364 129-215, R185T) (O43364 129-215 R185T): as the sequence (O43364 129-215 Y150S) above, with S22Y, R57T counted along it
Chain of HOXA4 (Homo sapiens, UniProt Q00056 201-287, R217L) (Q00056 201-287 R217L): as the sequence (Q00056 201-287) above, with R17L counted along it
Chain of HOXA2 (Homo sapiens, UniProt O43364 129-215, R185K) (O43364 129-215 R185K): as the sequence (O43364 129-215 Y150S) above, with S22Y, R57K counted along it
Chain of HOXA4 (Homo sapiens, UniProt Q00056 201-287, W262R) (Q00056 201-287 W262R): as the sequence (Q00056 201-287) above, with W62R counted along it
Chain of HOXB4 (Homo sapiens, UniProt P17483 148-234, V174I) (P17483 148-234 V174I): as the sequence (P17483 148-234) above, with V27I counted along it
Chain of HOXC9 (Homo sapiens, UniProt P31274 178-260) (P31274 178-260): as the sequence (P31274 178-260 R193K) above, with K16R counted along it
Chain of HOXB6 (Homo sapiens, UniProt P17509 132-218, K202E) (P17509 132-218 K202E): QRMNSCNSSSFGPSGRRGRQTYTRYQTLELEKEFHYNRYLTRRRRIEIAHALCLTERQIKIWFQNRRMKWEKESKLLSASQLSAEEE
Chain of MSX2 (Homo sapiens, UniProt P35548 130-214, F161Y) (P35548 130-214 F161Y): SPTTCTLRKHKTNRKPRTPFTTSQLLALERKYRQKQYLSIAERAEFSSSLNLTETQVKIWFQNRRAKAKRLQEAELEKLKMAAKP
Chain of HOXB6 (Homo sapiens, UniProt P17509 132-218) (P17509 132-218): as the sequence (P17509 132-218 K202E) above, with E71K counted along it

Turning to ATAATGAT, the binding signal is 13.2 upbm affinity estimate (log intensity, higher = more binding, comparable within an allelic series) in [1]; 10.6 upbm affinity estimate (log intensity, higher = more binding, comparable within an allelic series) in experiment [2]; 12.1 upbm affinity estimate (log intensity, higher = more binding, comparable within an allelic series) in experiment [3]; 12.2 upbm affinity estimate (log intensity, higher = more binding, comparable within an allelic series) in [4]; 13.8 upbm affinity estimate (log intensity, higher = more binding, comparable within an allelic series) in experiment [5]; 13.1 upbm affinity estimate (log intensity, higher = more binding, comparable within an allelic series) in experiment [6]. The binding signal in experiment [7] is 13.9 upbm affinity estimate (log intensity, higher = more binding, comparable within an allelic series); in experiment [8] it was 12.3 upbm affinity estimate (log intensity, higher = more binding, comparable within an allelic series); in [9] it was 10.9 upbm affinity estimate (log intensity, higher = more binding, comparable within an allelic series); in [10] it was 11.5 upbm affinity estimate (log intensity, higher = more binding, comparable within an allelic series); in experiment [11], 12.1 upbm affinity estimate (log intensity, higher = more binding, comparable within an allelic series).

As to ATCATTAC, the binding signal in [1] is 13.1 upbm affinity estimate (log intensity, higher = more binding, comparable within an allelic series); in experiment [2] it was 10.4 upbm affinity estimate (log intensity, higher = more binding, comparable within an allelic series); in [4], 12 upbm affinity estimate (log intensity, higher = more binding, comparable within an allelic series); in experiment [5] it was 13.8 upbm affinity estimate (log intensity, higher = more binding, comparable within an allelic series); in experiment [7] it was 13.6 upbm affinity estimate (log intensity, higher = more binding, comparable within an allelic series); in experiment [10], 11.2 upbm affinity estimate (log intensity, higher = more binding, comparable within an allelic series).

For CTGGCGGC, the binding signal is 7.3 upbm affinity estimate (log intensity, higher = more binding, comparable within an allelic series) in experiment [1]; 9.71 upbm affinity estimate (log intensity, higher = more binding, comparable within an allelic series) in [2]; 8.57 upbm affinity estimate (log intensity, higher = more binding, comparable within an allelic series) in experiment [12]; 7.15 upbm affinity estimate (log intensity, higher = more binding, comparable within an allelic series) in experiment [3]; 9.74 upbm affinity estimate (log intensity, higher = more binding, comparable within an allelic series) in experiment [4]; 7.49 upbm affinity estimate (log intensity, higher = more binding, comparable within an allelic series) in experiment [5]. In addition, the binding signal in [13] was 9.52 upbm affinity estimate (log intensity, higher = more binding, comparable within an allelic series); in experiment [6], 10.3 upbm affinity estimate (log intensity, higher = more binding, comparable within an allelic series); in experiment [14] it was 9.59 upbm affinity estimate (log intensity, higher = more binding, comparable within an allelic series); in experiment [7] it was 9.58 upbm affinity estimate (log intensity, higher = more binding, comparable within an allelic series); in experiment [15], 9.5 upbm affinity estimate (log intensity, higher = more binding, comparable within an allelic series); in [9], 10.5 upbm affinity estimate (log intensity, higher = more binding, comparable within an allelic series). In addition, the binding signal was 8.35 upbm affinity estimate (log intensity, higher = more binding, comparable within an allelic series) in [16]; 9.86 upbm affinity estimate (log intensity, higher = more binding, comparable within an allelic series) in [10]; 7.36 upbm affinity estimate (log intensity, higher = more binding, comparable within an allelic series) in experiment [11].

In the case of AGGGGGGG, the binding signal in [1] was 7.37 upbm affinity estimate (log intensity, higher = more binding, comparable within an allelic series); in experiment [17], 9.2 upbm affinity estimate (log intensity, higher = more binding, comparable within an allelic series); in experiment [18], 9.12 upbm affinity estimate (log intensity, higher = more binding, comparable within an allelic series); in experiment [19], 9.16 upbm affinity estimate (log intensity, higher = more binding, comparable within an allelic series); in experiment [5], 7.23 upbm affinity estimate (log intensity, higher = more binding, comparable within an allelic series); in experiment [20], 9.24 upbm affinity estimate (log intensity, higher = more binding, comparable within an allelic series). For the same sequence, the binding signal in [21] is 9.15 upbm affinity estimate (log intensity, higher = more binding, comparable within an allelic series); in experiment [22], 9.31 upbm affinity estimate (log intensity, higher = more binding, comparable within an allelic series); in experiment [23], 8.93 upbm affinity estimate (log intensity, higher = more binding, comparable within an allelic series); in experiment [24], 9.09 upbm affinity estimate (log intensity, higher = more binding, comparable within an allelic series); in [25], 9.11 upbm affinity estimate (log intensity, higher = more binding, comparable within an allelic series); in [26], 9.07 upbm affinity estimate (log intensity, higher = more binding, comparable within an allelic series).

Turning to CGCCGGGC, the binding signal is 7.64 upbm affinity estimate (log intensity, higher = more binding, comparable within an allelic series) in experiment [1]; 9.72 upbm affinity estimate (log intensity, higher = more binding, comparable within an allelic series) in [2]; 7.33 upbm affinity estimate (log intensity, higher = more binding, comparable within an allelic series) in [3]; 9.76 upbm affinity estimate (log intensity, higher = more binding, comparable within an allelic series) in experiment [4]; 7.67 upbm affinity estimate (log intensity, higher = more binding, comparable within an allelic series) in experiment [5]; 10.2 upbm affinity estimate (log intensity, higher = more binding, comparable within an allelic series) in experiment [6]. Besides, the binding signal in experiment [7] is 9.84 upbm affinity estimate (log intensity, higher = more binding, comparable within an allelic series); in experiment [9] it was 10.4 upbm affinity estimate (log intensity, higher = more binding, comparable within an allelic series); in experiment [10], 9.99 upbm affinity estimate (log intensity, higher = more binding, comparable within an allelic series); in experiment [11] it was 7.24 upbm affinity estimate (log intensity, higher = more binding, comparable within an allelic series).

With CCGGACCA, the binding signal in experiment [1] is 7.72 upbm affinity estimate (log intensity, higher = more binding, comparable within an allelic series); in [17] it was 9.48 upbm affinity estimate (log intensity, higher = more binding, comparable within an allelic series); in [27], 9.06 upbm affinity estimate (log intensity, higher = more binding, comparable within an allelic series); in experiment [5], 7.8 upbm affinity estimate (log intensity, higher = more binding, comparable within an allelic series); in [20] it was 9.57 upbm affinity estimate (log intensity, higher = more binding, comparable within an allelic series); in [28], 9.46 upbm affinity estimate (log intensity, higher = more binding, comparable within an allelic series). The binding signal was 9.51 upbm affinity estimate (log intensity, higher = more binding, comparable within an allelic series) in experiment [22]; 9.39 upbm affinity estimate (log intensity, higher = more binding, comparable within an allelic series) in [29]; 9.77 upbm affinity estimate (log intensity, higher = more binding, comparable within an allelic series) in experiment [25]; 9.4 upbm affinity estimate (log intensity, higher = more binding, comparable within an allelic series) in experiment [30]; 8.79 upbm affinity estimate (log intensity, higher = more binding, comparable within an allelic series) in [31].
